Growth inhibition data for 40 compounds are collected here from PubChem BioAssay (NCI).

The structures appear in SMILES notation. The panel holds about 79,000 compounds, 15% with a hit somewhere; the sample as a whole holds those more often. Values without a mark were called inactive. Active and inactive are the calls of the source. Rule as the data show it: active = growth inhibition above about 70%; inactive = the rest.

The nature of one assay: NCI Yeast Anticancer Drug Screen. Data for the cln2 rad14 strain (AID 165).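 Also: 0% = growth equal to vehicle treated cultures.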 The following applies: S. cerevisiae cln2 rad14 strain, at 50.0 µM, stronger effect = higher value. In outline: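 cln2 rad14 yeast strain; compound exposure; growth inhibition read vs vehicle controls.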
As for `O=C1NC(=S)NC(=O)C1=Cc1cc2c(cc1[N+](=O)[O-])OCO2`, the growth inhibition is 15.1%.

With `O=S(=O)(O)c1ccc(Cl)cc1`, the growth inhibition is 23.1%.

Regarding `CCN(CC)c1cccc(OC(=O)NC)c1`, the growth inhibition is -15.8%.

For the compound `O=C1OC(Br)c2ccccc21` (stereo not given), the growth inhibition was 7%.

With `CCOP(=O)(OCC)O/N=C(/c1ccccc1)C(C)C`, the growth inhibition is 10.3%.

In the case of `Cc1cc2[nH]c3c(C#N)c(OC(=O)N(C)C)c(-c4ccccc4)c(=O)n3c2cc1C`, the growth inhibition is -7.15%.

`CC(=O)Nc1cc([As](C)(=O)O)ccc1O`: the growth inhibition is -41.5%.

Take `COc1ccc(N2CC=C(c3ccccc3)OP2(=O)N(CCCl)CCCl)cc1` (stereo not given): the growth inhibition is 9.75%.

Regarding `CC(=O)CC(C)=O.CC(=O)CC(C)=O.[Cl][Sn][c]1ccccc1`, the growth inhibition is 8.4%.

For `COP(=S)(c1ccccc1)N(C)C(=O)Oc1cccc(C(C)C)c1` (stereo not given), the growth inhibition is 25.8%.

With `O=NNc1ccc(C(F)(F)F)cn1`, the growth inhibition is -5.75%.

In the case of `CC1(C)N=C(N)N=C(N)N1c1cccc(CCCCc2ccc(S(=O)(=O)F)c(Cl)c2)c1`, the growth inhibition was 99.4% (active).

Consider `Cc1cc([N+](=O)[O-])c(N)c([N+](=O)[O-])c1`, for which the growth inhibition is 3.6%.

Take `CNC(=O)N1CN(c2ccccc2)C2(CCN(Cc3ccccc3)CC2)C1=O`: the growth inhibition is -2.8%.

`CC([OH2+])CNCCN.CC([OH2+])CNCCN.O=[N+]([O-])[O-].[Cu+2]` (stereo not given): the growth inhibition was -39.6%.

Turning to `[Cl][Co][Br].[NH-]CC[NH-].[NH-]CC[NH-]`, the growth inhibition is -42.1%.

For the compound `[C-]#[O+].[C-]#[O+].[C-]#[O+].[C-]#[O+].[C-]#[O+].[C-]#[O+].[C-]#[O+].[C-]#[O+].[C-]#[O+].[CH2-]C.[Co].[Co].[Co]`, the growth inhibition is -2.3%.

As for `CCOP(=O)(OCC)C(C)(C)OC(=O)NC#N`, the growth inhibition is -8.85%.

On to `O=C(NC(Cl)=C(Cl)Cl)P(=O)(c1ccccc1)c1ccccc1`, for which the growth inhibition was 17.2%.

As for `O=NC1C(=O)NC(=O)NC1=O`, the growth inhibition is 14.7%.

With `N#CC(C#N)=Cc1ccc(C=C(C#N)C#N)cc1`, the growth inhibition was -14.8%.

For `O=S(=O)(O)C1CCC(O)C2[N-]CCCC21.O=S(=O)(O)C1CCC(O)C2[N-]CCCC21.[Ni+2]` (stereo not given), the growth inhibition is -13.4%.

`CC(=O)Nc1cc([As](=O)(O)O)ccc1O`: the growth inhibition was -28.2%.

As to `O=[N+]([O-])c1ccc(OCc2ccc(S(=O)(=O)F)cc2Cl)c(Cl)c1`, the growth inhibition was 20.6%.

With `CCOP(=O)(OCC)O/N=C(/C#N)c1ccccc1`, the growth inhibition is -0.35%.

`CC1(C)C(=O)/C(=N\O)C[C@@]2(C)C1=CC[C@@H]1[C@@H]2CC[C@]2(C)C(=O)/C(=N/O)C[C@@H]12`: the growth inhibition was -45.1%.

In the case of `CC(=O)OCC1OC([Se-])C(OC(C)=O)C(OC(C)=O)C1OC(C)=O.N#CCC[PH+](CCC#N)CCC#N.[Au+]` (stereo not given), the growth inhibition is -15.8%.

For the compound `c1ccc(C(c2ccccc2)C2CCNCC2)cc1`, the growth inhibition is 16.2%.

On to `O=CC1(c2ccccc2)CCNCC1`, for which the growth inhibition is 6.35%.

Take `CCOC(=O)/C=C1/C=C(C)CC(C)(C)C1` (tested in a mixture with another compound): the growth inhibition was -40.5%.

With `O=C1OC(c2ccccc2)(c2ccccc2)C(=O)OC1(c1ccccc1)c1ccccc1`, the growth inhibition was 0.4%.

`CCOc1ccccc1C=C(C#N)C#N`: the growth inhibition was 12.2%.

`CC(=O)Nc1cc([As]=O)ccc1O` (stereo not given): the growth inhibition is 10.6%.

With `CCC1(CC)C(=O)NC(=NCCCC(N)C(=O)O)NC1=O` (stereo not given), the growth inhibition is 11.4%.

For `O=[As](c1ccccc1)(c1ccccc1)c1ccc(Br)cc1`, the growth inhibition was 5.1%.

On to `C[N+]1([O-])C2CCC1CC(O)C2` (stereo not given), for which the growth inhibition is 16.2%.

As to `CC(Br)C(=O)C(CCN(C)C)(c1ccccc1)c1ccccc1` (stereo not given), the growth inhibition was -6.4%.

For `N#Cc1ccccn1`, the growth inhibition is -6.95%.

Turning to `C#CC(=O)[O][Sn]([c]1ccccc1)([c]1ccccc1)[c]1ccccc1`, the growth inhibition was 99.2% (active).

On to `C=CCNCC(O)c1ccccc1` (stereo not given), for which the growth inhibition is 6.7%.

The nature of another assay: NCI Yeast Anticancer Drug Screen. Data for the bub3 strain (AID 167). Particulars: S. cerevisiae bub3 mutant strain, at 50.0 µM, stronger effect = higher value. In outline: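 Mutant yeast screening strain plus compound; vehicle-treated cultures serve as the 0% inhibition reference.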
With `O=C1NC(=S)NC(=O)C1=Cc1cc2c(cc1[N+](=O)[O-])OCO2`, the growth inhibition was 7.95%.

Regarding `O=S(=O)(O)c1ccc(Cl)cc1`, the growth inhibition was 0.3%.

Regarding `CCN(CC)c1cccc(OC(=O)NC)c1`, the growth inhibition was 3.5%.

In the case of `O=C1OC(Br)c2ccccc21` (stereo not given), the growth inhibition is -20.1%.

Regarding `CCOP(=O)(OCC)O/N=C(/c1ccccc1)C(C)C`, the growth inhibition is -0.1%.

On to `Cc1cc2[nH]c3c(C#N)c(OC(=O)N(C)C)c(-c4ccccc4)c(=O)n3c2cc1C`, for which the growth inhibition is 1.9%.

For the compound `CC(=O)Nc1cc([As](C)(=O)O)ccc1O`, the growth inhibition was -9.65%.

As for `COc1ccc(N2CC=C(c3ccccc3)OP2(=O)N(CCCl)CCCl)cc1` (stereo not given), the growth inhibition is 6.4%.

For `CC(=O)CC(C)=O.CC(=O)CC(C)=O.[Cl][Sn][c]1ccccc1`, the growth inhibition was 35.1%.

On to `COP(=S)(c1ccccc1)N(C)C(=O)Oc1cccc(C(C)C)c1` (stereo not given), for which the growth inhibition was 43.8%.

With `O=NNc1ccc(C(F)(F)F)cn1`, the growth inhibition is -17.4%.

Consider `CC1(C)N=C(N)N=C(N)N1c1cccc(CCCCc2ccc(S(=O)(=O)F)c(Cl)c2)c1`, for which the growth inhibition was 99.3% (active).

`Cc1cc([N+](=O)[O-])c(N)c([N+](=O)[O-])c1`: the growth inhibition is -10.8%.

Consider `CNC(=O)N1CN(c2ccccc2)C2(CCN(Cc3ccccc3)CC2)C1=O`, for which the growth inhibition was -10.4%.

For `CC([OH2+])CNCCN.CC([OH2+])CNCCN.O=[N+]([O-])[O-].[Cu+2]` (stereo not given), the growth inhibition is -0.7%.

Turning to `[Cl][Co][Br].[NH-]CC[NH-].[NH-]CC[NH-]`, the growth inhibition is 36.4%.

Take `[C-]#[O+].[C-]#[O+].[C-]#[O+].[C-]#[O+].[C-]#[O+].[C-]#[O+].[C-]#[O+].[C-]#[O+].[C-]#[O+].[CH2-]C.[Co].[Co].[Co]`: the growth inhibition is 24.2%.

On to `CCOP(=O)(OCC)C(C)(C)OC(=O)NC#N`, for which the growth inhibition is -13.6%.

As to `O=C(NC(Cl)=C(Cl)Cl)P(=O)(c1ccccc1)c1ccccc1`, the growth inhibition is -5.4%.

As to `O=NC1C(=O)NC(=O)NC1=O`, the growth inhibition is 11.7%.

Turning to `N#CC(C#N)=Cc1ccc(C=C(C#N)C#N)cc1`, the growth inhibition was -15.8%.

Regarding `O=S(=O)(O)C1CCC(O)C2[N-]CCCC21.O=S(=O)(O)C1CCC(O)C2[N-]CCCC21.[Ni+2]` (stereo not given), the growth inhibition is 8.4%.

On to `CC(=O)Nc1cc([As](=O)(O)O)ccc1O`, for which the growth inhibition is 9.85%.

For `O=[N+]([O-])c1ccc(OCc2ccc(S(=O)(=O)F)cc2Cl)c(Cl)c1`, the growth inhibition was -3.55%.

As for `CCOP(=O)(OCC)O/N=C(/C#N)c1ccccc1`, the growth inhibition is -7.45%.

Regarding `CC1(C)C(=O)/C(=N\O)C[C@@]2(C)C1=CC[C@@H]1[C@@H]2CC[C@]2(C)C(=O)/C(=N/O)C[C@@H]12`, the growth inhibition is -1%.

Regarding `CC(=O)OCC1OC([Se-])C(OC(C)=O)C(OC(C)=O)C1OC(C)=O.N#CCC[PH+](CCC#N)CCC#N.[Au+]` (stereo not given), the growth inhibition is 1.75%.

On to `c1ccc(C(c2ccccc2)C2CCNCC2)cc1`, for which the growth inhibition was 32.6%.

On to `O=CC1(c2ccccc2)CCNCC1`, for which the growth inhibition was 0.85%.

In the case of `CCOC(=O)/C=C1/C=C(C)CC(C)(C)C1` (tested in a mixture with another compound), the growth inhibition was 19%.

`O=C1OC(c2ccccc2)(c2ccccc2)C(=O)OC1(c1ccccc1)c1ccccc1`: the growth inhibition is 10.4%.

In the case of `CCOc1ccccc1C=C(C#N)C#N`, the growth inhibition is 1.75%.

Take `CC(=O)Nc1cc([As]=O)ccc1O` (stereo not given): the growth inhibition was 50.8%.

Take `CCC1(CC)C(=O)NC(=NCCCC(N)C(=O)O)NC1=O` (stereo not given): the growth inhibition was 23.6%.

Take `O=[As](c1ccccc1)(c1ccccc1)c1ccc(Br)cc1`: the growth inhibition is 6.2%.

With `C[N+]1([O-])C2CCC1CC(O)C2` (stereo not given), the growth inhibition was -2.5%.

As to `CC(Br)C(=O)C(CCN(C)C)(c1ccccc1)c1ccccc1` (stereo not given), the growth inhibition is 21.8%.

For `N#Cc1ccccn1`, the growth inhibition is 3.5%.

For the compound `C#CC(=O)[O][Sn]([c]1ccccc1)([c]1ccccc1)[c]1ccccc1`, the growth inhibition is 98.9% (active).

On to `C=CCNCC(O)c1ccccc1` (stereo not given), for which the growth inhibition is 6.5%.
